Assay results reported in PubChem BioAssay (Tox21).
Several values for one entry are separate records, joined by “and”; a condition that tells them apart may be missing. Identical values can stand only once. Results filed as inconclusive are left out. Entries that show only a call come without a potency. A structure can be active in one record and inactive in another. Activity calls are given as the source filed them. Unless noted, the call rests on the fitted dose curve; in most records, active means well fitted curve in the direction sought with a large enough effect in the repeat runs; inconclusive means weak or mixed curves; inactive means no such curve, though single readings can be large; an effect the other way counts as inactive or inconclusive.

Experiments:
[1] = qHTS assay to identify small molecule agonists of the estrogen receptor alpha (ER-alpha) signaling pathway in the presence of an antagonist - cell viability counter screen (AID 1259386);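 further: cells exposed to compounds for 22 h at 37 °C before the viability read; nearly all actives have a fitted effect of over 30% in size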; further: potency means the concentration at half of the fitted maximal effect
Summary of the method: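 Using estrogen-depleted VM7Luc4E2 cells, the 15-concentration compound series was applied together with 10.0nM ICI-182,780 and incubated 22hr at 37C/5% CO2. Cell viability was then scored by CellTiter-Fluor.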

[2] = target: Progesterone receptor (Homo sapiens) (UniProt P06401); assay: qHTS assay to identify small molecule agonists of the progesterone receptor (PR) signaling pathway (AID 1346784; calls by dose curve; further: nearly all actives have a fitted effect of over 30% in size)
Progesterone receptor (Homo sapiens), sequence (P06401 whole entry, looked up): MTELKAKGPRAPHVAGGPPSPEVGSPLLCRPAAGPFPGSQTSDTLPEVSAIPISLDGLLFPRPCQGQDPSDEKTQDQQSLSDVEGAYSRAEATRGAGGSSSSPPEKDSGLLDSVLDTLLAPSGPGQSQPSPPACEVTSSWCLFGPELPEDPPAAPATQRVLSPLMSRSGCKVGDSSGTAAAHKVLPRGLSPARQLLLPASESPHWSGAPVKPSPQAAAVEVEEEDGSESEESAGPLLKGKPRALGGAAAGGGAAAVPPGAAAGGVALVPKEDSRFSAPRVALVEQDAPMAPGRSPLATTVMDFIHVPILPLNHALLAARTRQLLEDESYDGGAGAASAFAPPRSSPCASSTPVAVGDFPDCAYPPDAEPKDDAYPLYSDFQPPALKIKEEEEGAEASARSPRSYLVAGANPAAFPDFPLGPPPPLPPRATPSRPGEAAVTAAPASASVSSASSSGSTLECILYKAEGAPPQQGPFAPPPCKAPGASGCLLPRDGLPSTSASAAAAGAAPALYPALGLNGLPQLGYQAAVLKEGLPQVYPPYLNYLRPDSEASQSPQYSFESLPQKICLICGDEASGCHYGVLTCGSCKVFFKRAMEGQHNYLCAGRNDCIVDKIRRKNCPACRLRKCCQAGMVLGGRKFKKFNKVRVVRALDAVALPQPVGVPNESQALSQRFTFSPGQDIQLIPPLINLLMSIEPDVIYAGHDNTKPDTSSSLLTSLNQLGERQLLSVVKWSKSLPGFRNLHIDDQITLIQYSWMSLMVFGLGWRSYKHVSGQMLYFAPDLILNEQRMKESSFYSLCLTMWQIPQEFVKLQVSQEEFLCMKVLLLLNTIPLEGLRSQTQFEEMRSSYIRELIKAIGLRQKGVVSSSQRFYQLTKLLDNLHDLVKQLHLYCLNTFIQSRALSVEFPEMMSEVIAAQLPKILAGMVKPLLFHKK
Summary of the method: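 Cells (PR-UAS-bla HEK 293T, GripTite) were plated in assay medium containing 2% charcoal-stripped FBS and incubated 6 hr. Test compounds in DMSO were added for 16 hr at 37C. FRET substrate was then loaded for 2 hr at room temperature before fluorescence reading.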

[3] = qHTS assay to identify small molecule antagonists of the progesterone receptor (PR) signaling pathway - cell viability counter screen (AID 1346798); further: series mostly up to about 92 µM; nearly all actives have a fitted effect of over 50% in size
Summary of the method: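 Counter screen for cytotoxicity: viability of PR-UAS-bla HEK293T cells was measured with CellTiter-Glo luminescence following 16 hr compound exposure in the presence of R5020.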

[4] = qHTS assay to identify small molecule agonists of the progesterone receptor (PR) signaling pathway - cell viability counter screen (AID 1346799; calls by dose curve; further: nearly all actives have a fitted effect of over 45% in size; further: potency means the concentration at half of the fitted maximal effect)
Summary of the method: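 Cells (PR-UAS-bla HEK293T) are plated at 3,000/well in 2% charcoal-stripped FBS medium, rested 6 hr, dosed and incubated 16 hr at 37C. CellTiter-Glo is then added and luminescence measured after 30 min at room temperature.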

[5] = qHTS assay to identify small molecule antagonists of the TGF-beta/Smad signaling pathway - cell viability counter screen (AID 1346824); further: nearly all actives have a fitted effect of over 50% in size; further: potency means the concentration at half of the fitted maximal effect
Summary of the method: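 Cytotoxicity counter-screen run in the same wells as the beta-lactamase Smad reporter read: CellTiter-Glo luminescence after 30 min at room temperature. HEK 293T SBE-bla cells had 5 hr compound exposure at 37 C with TGF-beta1 (0.25 ng/mL stock).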

[6] = qHTS assay to identify small molecule agonists of the TGF-beta/Smad signaling pathway - cell viability counter screen (AID 1346829); further: nearly all actives have a fitted effect of over 45% in size; further: potency means the concentration at half of the fitted maximal effect
Summary of the method: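 SBE-bla HEK 293T cells plated overnight, compound exposure 5 hr at 37 C. Viability read in the same wells by CellTiter-Glo luminescence after 30 min at room temperature, following the beta-lactamase read.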

[7] = qHTS assay to identify small molecule agonists of the TGF-beta/Smad signaling pathway (AID 1346859; active means well fitted activation curve with a large enough effect in the signal ratio in the repeat runs, not every such curve was filed as active; the % refers to the signal ratio; further: series mostly up to about 77 µM)
Summary of the method: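 Reporter line: HEK 293T with stably integrated SBE-controlled beta-lactamase. Compound exposure lasts 5 hr at 37 C and 5% CO2; substrate loading follows for 2 hr at room temperature, with emission read at 460 and 530 nm.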

[8] = target: Thyrotropin-releasing hormone receptor (Homo sapiens) (UniProt P34981); assay: qHTS assay to identify small molecule antagonists of the thyrotropin-releasing hormone receptor (TRHR) signaling pathway (AID 1346877; active means well fitted inhibition curve with a large enough effect in the repeat runs, not every such curve was filed as active; further: series mostly up to about 51 µM)
Thyrotropin-releasing hormone receptor (Homo sapiens), sequence (P34981 whole entry, looked up): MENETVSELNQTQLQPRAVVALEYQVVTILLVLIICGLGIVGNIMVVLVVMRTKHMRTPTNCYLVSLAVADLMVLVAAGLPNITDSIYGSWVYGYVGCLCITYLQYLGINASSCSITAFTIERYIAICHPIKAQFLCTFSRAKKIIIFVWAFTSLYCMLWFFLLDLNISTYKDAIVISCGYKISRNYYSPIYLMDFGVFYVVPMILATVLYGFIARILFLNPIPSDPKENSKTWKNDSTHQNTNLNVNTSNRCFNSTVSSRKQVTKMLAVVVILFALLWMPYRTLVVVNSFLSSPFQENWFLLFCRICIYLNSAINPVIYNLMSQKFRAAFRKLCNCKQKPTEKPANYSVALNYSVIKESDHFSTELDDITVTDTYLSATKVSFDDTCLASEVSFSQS
Summary of the method: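 Calcium signal in dye-loaded TRHR/HEK293 cells; compounds added 5 min before TRH (1 nM final); fluorescence monitored 3 min at 1 s steps.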

[9] = target: Thyrotropin-releasing hormone receptor (Homo sapiens) (UniProt P34981); assay: qHTS assay to identify small molecule agonists of the thyrotropin-releasing hormone receptor (TRHR) signaling pathway (AID 1346891; calls by dose curve;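 further: HEK293 cells expressing TRHR with calcium dye readout; series mostly up to about 58 µM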)
Summary of the method: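 Cells: TRHR-Hek293, seeded and incubated 18 h. Dye loading: 2 h at 37 °C. Compound added from DMSO stock by pin tool. Read-out: kinetic calcium fluorescence over 3 min.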

[10] = Human pregnane X receptor (PXR) small molecule agonists, qHTS cell viability counter screen (AID 1346977); further: nearly all actives have a fitted effect of over 50% in size; further: potency means the concentration at half of the fitted maximal effect
Summary of the method: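 Cytotoxicity counter screen run in the same wells as the PXR luciferase assay, using PXR-Luc HepG2 cells in charcoal-stripped serum medium. Viability: CellTiter-Fluor fluorescence after 24hr compound treatment.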

[11] = Caspase-3/7 induction in CHO-K1 cells by small molecules, qHTS cell viability counter screen (AID 1346979); further: nearly all actives have a fitted effect of over 35% in size; further: potency means the concentration at half of the fitted maximal effect
Summary of the method: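 Cytotoxicity counter screen run in parallel with the caspase-3/7 assay: CHO-K1 cells, 16hr compound treatment at 37C, then CellTiter-Fluor for 1hr before fluorescence reading.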

[12] = Caspase-3/7 induction in HepG2 cells by small molecules, qHTS cell viability counter screen (AID 1346981); further: nearly all actives have a fitted effect of over 30% in size; further: potency means the concentration at half of the fitted maximal effect
Summary of the method: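 After a 5-hr attachment period at 37 C and 5% CO2, wild-type HepG2 cells received compounds in DMSO. Sixteen hours later CellTiter-Fluor was dispensed and the fluorescent signal quantified after a further hour.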

[13] = target: Nuclear receptor subfamily 1 group I member 2 (Homo sapiens) (UniProt O75469); assay: Human pregnane X receptor (PXR) small molecule agonists, qHTS assay (AID 1346982); further: nearly all actives have a fitted effect of over 35% in size; further: potency means the concentration at half of the fitted maximal effect
Nuclear receptor subfamily 1 group I member 2 (Homo sapiens), sequence (O75469 whole entry, looked up): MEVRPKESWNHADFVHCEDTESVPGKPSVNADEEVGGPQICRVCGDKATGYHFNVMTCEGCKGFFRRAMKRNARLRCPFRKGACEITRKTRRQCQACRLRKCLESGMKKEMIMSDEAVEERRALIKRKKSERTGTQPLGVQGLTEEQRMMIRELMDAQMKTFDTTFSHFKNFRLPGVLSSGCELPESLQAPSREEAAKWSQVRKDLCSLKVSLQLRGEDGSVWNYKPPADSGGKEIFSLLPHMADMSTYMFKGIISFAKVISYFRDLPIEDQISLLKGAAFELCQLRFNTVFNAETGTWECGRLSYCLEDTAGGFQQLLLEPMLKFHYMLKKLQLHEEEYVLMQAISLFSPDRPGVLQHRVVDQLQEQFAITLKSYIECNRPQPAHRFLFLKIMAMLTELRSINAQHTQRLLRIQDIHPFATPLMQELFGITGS
Summary of the method: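 Tox21 qHTS; PXR-Luc HepG2; compounds pinned from DMSO; 24 hr, 37 C; ONE-Glo luciferase detection, 30 min room temperature.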

[14] = target: Cytochrome P450 2D6 (Homo sapiens) (UniProt P10635); assay: Cytochrome P450 Family 2 Subfamily D Member 6 (CYP2D6) small molecule antagonists: luciferase reporter qHTS assay (AID 1671196); further: nearly all actives have a fitted effect of over 50% in size; further: potency means the concentration at half of the fitted maximal effect
Cytochrome P450 2D6 (Homo sapiens), sequence (P10635 whole entry, looked up): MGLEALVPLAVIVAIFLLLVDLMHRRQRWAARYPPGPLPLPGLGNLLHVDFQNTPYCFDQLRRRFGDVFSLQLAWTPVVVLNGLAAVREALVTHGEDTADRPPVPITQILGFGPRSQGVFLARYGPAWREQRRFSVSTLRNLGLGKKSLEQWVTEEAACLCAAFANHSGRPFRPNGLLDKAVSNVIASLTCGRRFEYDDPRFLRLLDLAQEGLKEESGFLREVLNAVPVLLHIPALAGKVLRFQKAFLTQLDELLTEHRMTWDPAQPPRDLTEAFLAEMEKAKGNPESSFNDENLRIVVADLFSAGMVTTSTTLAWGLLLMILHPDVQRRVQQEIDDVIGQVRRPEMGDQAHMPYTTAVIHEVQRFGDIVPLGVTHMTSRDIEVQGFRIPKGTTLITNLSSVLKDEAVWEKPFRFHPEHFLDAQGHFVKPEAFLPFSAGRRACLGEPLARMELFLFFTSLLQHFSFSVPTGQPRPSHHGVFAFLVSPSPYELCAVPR
Summary of the method: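 Room-temperature luminescent CYP2D6 activity assay: compound preincubated 10 min with enzyme–substrate mix, NADPH-initiated reaction 1 h, detection reagent 20 min before reading.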

[15] = target: Progesterone receptor (Homo sapiens) (UniProt P06401); assay: qHTS assay to identify small molecule antagonists of the progesterone receptor (PR) signaling pathway (AID 1346795; active means well fitted inhibition curve with a large enough effect in the signal ratio in the repeat runs, not every such curve was filed as active; the % refers to the signal ratio)
Summary of the method: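 Antagonist mode: compounds tested against 1 nM (final) promegestone stimulation in HEK293T cells expressing PR-UAS-bla reporter, 16 hr at 37C, 5% CO2; beta-lactamase activity detected via B/G FRET substrate after 2 hr at room temperature.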

[16] = Caspase-3/7 induction in HepG2 cells by small molecules, qHTS assay (AID 1346978); further: nearly all actives have a fitted effect of over 15% in size; further: potency means the concentration at half of the fitted maximal effect
Summary of the method: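 Caspase-3/7 induction was measured by Caspase-Glo 3/7 luminescence (30 min, room temperature) after a 17 hr compound exposure of wild-type HepG2 cells seeded at 2,000 per well and pre-incubated 5 hr.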

[17] = Caspase-3/7 induction in CHO-K1 cells by small molecules, qHTS assay (AID 1346980); further: nearly all actives have a fitted effect of over 15% in size; further: potency means the concentration at half of the fitted maximal effect
Summary of the method: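 Luminescent Caspase-Glo 3/7 read (30min, room temperature) quantified apoptosis induction. Cells were wild-type CHO-K1, treated with compound for 17hr at 37 C and 5% CO2.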

[18] = target: Nuclear receptor subfamily 1 group I member 2 (Rattus norvegicus) (UniProt Q9R1A7); assay: Rat pregnane X receptor (rPXR) activation by small molecules, qHTS assay (AID 1346983); details: rPXR luciferase reporter cells, One-Glo luminescence, 24 h; stronger effect = higher value; further: nearly all actives have a fitted effect of over 20% in size
Nuclear receptor subfamily 1 group I member 2 (Rattus norvegicus), sequence (Q9R1A7 whole entry, looked up): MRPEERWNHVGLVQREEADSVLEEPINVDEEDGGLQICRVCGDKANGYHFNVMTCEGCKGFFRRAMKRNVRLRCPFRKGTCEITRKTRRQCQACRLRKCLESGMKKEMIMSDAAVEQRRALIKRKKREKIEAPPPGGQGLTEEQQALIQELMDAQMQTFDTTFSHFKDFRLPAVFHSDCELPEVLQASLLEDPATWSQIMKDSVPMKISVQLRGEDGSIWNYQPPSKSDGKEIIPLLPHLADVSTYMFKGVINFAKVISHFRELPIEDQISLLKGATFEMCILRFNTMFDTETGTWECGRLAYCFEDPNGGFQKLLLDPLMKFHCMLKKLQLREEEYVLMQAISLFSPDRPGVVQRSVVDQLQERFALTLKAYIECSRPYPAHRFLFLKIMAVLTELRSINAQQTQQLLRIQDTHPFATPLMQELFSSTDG
Summary of the method: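 Luminescent readout (One-Glo luciferase, 30 min room temperature) followed 24 hr compound treatment at 37 C of rPXR cells plated 2,000 per well and preincubated 5hr; qHTS format with compounds delivered in DMSO.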

[19] = target: Nuclear receptor subfamily 1 group I member 2 (Homo sapiens) (UniProt O75469); assay: CYP3A4 induction through human pregnane X receptor (PXR) by small molecules, qHTS assay (AID 1346984); further: nearly all actives have a fitted effect of over 40% in size
Summary of the method: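 Cells (DPX-2; HepG2 with PXR element plus CYP3A4-promoter luciferase) settled 5hr, then were treated 24hr at 37C. A 3hr, 3uM-final Luciferin-IPA step preceded luminescence measurement with One-Glo.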

[20] = target: Nuclear receptor subfamily 1 group I member 2 (Homo sapiens) (UniProt O75469); assay: Human pregnane X receptor (PXR) activation by small molecules, qHTS assay (AID 1346985); further: nearly all actives have a fitted effect of over 40% in size
Summary of the method: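 DPX-2 cells (HepG2 co-transfected with a PXR response element and a CYP3A4-promoter luciferase construct) were seeded at 2,000 per well, rested 5 hr at 37C, then exposed to DMSO-dissolved compounds for 24 hr. Activation was read as luciferase luminescence.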

| Compound | Potency [1] | Potency [2] | Potency [3] | Potency [4] | Potency [5] | Potency [6] | outcome [7] | Potency [8] | Potency [9] | Potency [10] | Potency [11] | Potency [12] | Potency [13] | Potency [14] | Potency [15] | Potency [16] | Potency [17] | max activation [18] | Potency [19] | Potency [20] |
| --- | --- | --- | --- | --- | --- | --- | --- | --- | --- | --- | --- | --- | --- | --- | --- | --- | --- | --- | --- | --- |
| C=CC(=O)OCCCCCCOC(=O)C=C | inactive | inactive | inactive | inactive | inactive | inactive | inactive | inactive | inactive | inactive | 43.8 µM (active) and 43.3 µM (active) | inactive | inactive | inactive |  |  |  |  |  |  |
| CCCOC(=O)c1cc(O)c(O)c(O)c1 |  | inactive | inactive | inactive | inactive | inactive | inactive |  |  |  | 48.3 µM (active) and 30.6 µM (active) | inactive | 27.3 µM (active) | 31.6 µM (active) and 35.6 µM (active) | inactive | inactive | inactive |  |  |  |
| OCCOCCN1CCN(C(c2ccccc2)c2ccc(Cl)cc2)CC1 (configuration not stated) | inactive |  |  | 33.9 µM (active) | inactive | inactive | inactive | inactive | inactive | 24 µM (active) | 53.8 µM (active) and inactive | 21.4 µM (active) and inactive | 8.52 µM (active) and inactive |  |  | 53.8 µM (active) and inactive | inactive |  |  |  |
| CCCCCCCCCCCCc1ccccc1O | 68.6 µM (active) |  |  | 53.8 µM (active) and 30.6 µM (active) | 54.2 µM (active) and 54.9 µM (active) | 49 µM (active) | inactive | inactive | inactive | 47.9 µM (active) and 30.6 µM (active) | 53.8 µM (active) and 54.5 µM (active) | 60.3 µM (active) and 48.6 µM (active) | 6.03 µM (active) | inactive |  | 60.3 µM (active) and 54.5 µM (active) | 60.3 µM (active) and 68.6 µM (active) |  |  |  |
| CC(=O)Nc1ccc(C(=O)CCl)cc1 |  | inactive | inactive | inactive | inactive | inactive | inactive | inactive | inactive | inactive and 61.1 µM (active) | 54.8 µM (active) and 17.2 µM (active) | inactive | 21.8 µM (active) and 24.3 µM (active) |  | inactive | inactive | inactive |  |  |  |
| NCCCCCC(=O)O |  | inactive | inactive | inactive | inactive | inactive | inactive | inactive | inactive | inactive | inactive | inactive | inactive | inactive | inactive | inactive | inactive | 1.85% (inactive) | inactive | inactive |
| CCCCCCC(O)CCCCCCCCCCC(=O)O (configuration not stated) | inactive | inactive |  | 48.7 µM (active) and 15.4 µM (active) | inactive | inactive |  | inactive | inactive | inactive | inactive | inactive | inactive | inactive |  | inactive | inactive |  |  |  |
